The values that follow come from PubChem BioAssay.

Several values for one entry are separate records, joined by “and”; a condition that tells them apart may be missing. Equal values may be shown once. Unmarked numbers belong to inactive results. Activity calls are given as the source filed them.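 The calls were made as follows: active = inhibition at or above 50% relative to wild type and mutant plate controls; inactive = inhibition below 50%.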

As usually defined, the inhibition is the change of the read-out against control, counted positive when it falls.

This test is described as follows: loss of swimming-algae plug formation – whole organism, Chlamydomonas reinhardtii, WT vs cilia-less mutant, absorbance, 96-well, primary screen (AID 463189).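 Also: 0% = wild type cc124 cells in DMSO and 100% = ciliumless bld1 mutant cells.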 The following applies: Chlamydomonas reinhardtii gravitaxis, OD600 absorbance, 2 days; at 10 µM; stronger effect = higher value.

Consider `Clc1ccc(C(c2ccccc2Cl)C(Cl)Cl)cc1` (stereo unspecified), for which the inhibition is 11.1%.

For the molecule `Nc1ncnc2c1ncn2C1CCCO1` (stereo unspecified), the inhibition is -5.2%.

As to `CSc1nc(N)c2ncn([C@@H]3O[C@H](COP(=O)(O)OP(=O)(O)O)[C@H](O)C3O)c2n1` (stereo partly specified), the inhibition was 6.63%.

Consider `CC(C(=O)O)c1cccc(C(=O)c2ccccc2)c1` (stereo unspecified), for which the inhibition was -4.65%.

Regarding `N[C@@H](Cc1c[nH]c2ccc(O)cc12)C(=O)O`, the inhibition is 4.83%.

For `Cn1cnc2c(NCc3ccccc3)nc(NCCO)nc21`, the inhibition was 5.79%.

In the case of `NC(=O)C1=CN(C2OC(COP(=O)(O)OP(=O)(O)OC[C@H]3O[C@@H](n4cnc5c(N)ncnc54)C(OP(=O)(O)O)[C@H]3O)C(O)C2O)C=CC1` (stereo partly specified), the inhibition was -0.493%.

For `CC(N)=O`, the inhibition was 0.285%.

With `NCCCS(=O)(=O)O`, the inhibition was -4.87%.

`CC(C)(C)c1ccc(S(=O)(=O)/C=C/C#N)cc1`: the inhibition is 155% (active).

As for `CCNC(=O)N1CCN(CCCC(c2ccc(F)cc2)c2ccc(F)cc2)CC1`, the inhibition was 133% (active).

In the case of `N#C/C(=C\c1ccc(O)c(O)c1)C(=O)c1ccc(O)c(O)c1`, the inhibition is 2.24%.

For the molecule `CCCCN1CCC(COC(=O)c2cc(Cl)c(N)c3c2OCCO3)CC1`, the inhibition is -6.29%.

With `CCCOC(=O)c1c(-c2ccccc2)nc(CC)c(C(=O)SCC)c1CCC`, the inhibition is 10.6%.

`CN1C[C@H](C(=O)N[C@]2(C)O[C@@]3(O)[C@@H]4CCCN4C(=O)[C@H](Cc4ccccc4)N3C2=O)C[C@@H]2c3cccc4[nH]cc(c34)C[C@H]21`: the inhibition is -12.5%.

As for `NC1CONC1=O` (stereo unspecified), the inhibition is 8.19%.

As to `COC(=O)C(C)(N)Cc1ccc(O)cc1` (stereo unspecified), the inhibition is 9.13%.

Take `CCN(CC)CCOCCOC(=O)C1(c2ccccc2)CCCC1`: the inhibition is 5.28%.

In the case of `NC(=NCCC[C@H](N)C(=O)O)NO`, the inhibition was -1.45%.

For the molecule `COc1cc(/C=C(\C#N)C(=O)c2ccc(O)c(O)c2)cc(I)c1O`, the inhibition is 7.26%.

Regarding `CC(C)[C@@H](CO)Nc1nc(Nc2cccc(Cl)c2)c2ncn(C(C)C)c2n1`, the inhibition is -2.67%.

Take `O=c1[nH]c2cc(C(F)(F)F)ccc2n1-c1cc(C(F)(F)F)ccc1O`: the inhibition is -0.852%.

For the molecule `C=CC1(C)CC(=O)C2(O)C(C)(O1)C(OC(C)=O)C(O)C1C(C)(C)CCC(O)C12C` (stereo unspecified), the inhibition is -1.2%.

Consider `Nc1ncnc2c1nc(Br)n2C1OC2COP(=O)(O)O[C@@H]2C1O` (stereo partly specified), for which the inhibition was 7.89%.

Regarding `CC(C)(C)NCC(O)c1ccc(O)c(CO)c1` (stereo unspecified), the inhibition was 2.6% and 2.52%.

As to `CC(C(O)c1ccc(O)cc1)N1CCC(Cc2ccccc2)CC1` (stereo unspecified), the inhibition was 1.86%.

On to `CC1(C)CCC(NC(=O)[C@@H](N)CCC(=O)O)CC1`, for which the inhibition is 2.89%.

Regarding `O=C(O)C1CCNCC1`, the inhibition is 4.95%.

On to `CC(=O)OCC1=C(C(=O)O)N2C(=O)[C@@H](NC(=O)CSc3ccncc3)[C@H]2SC1`, for which the inhibition was 6.67%.

For `C=C[C@H]1CN2CCC1C[C@@H]2[C@@H](O)c1ccnc2ccc(OC)cc12` (stereo partly specified), the inhibition was 5.44%.

For the molecule `CCCCCCCCCC[Si](C)(C)CCC(=O)NC(Cc1ccc(C)cc1)c1ccccc1` (stereo unspecified), the inhibition was 1.73%.

For the molecule `CN(Cc1cnc2nc(N)nc(N)c2n1)c1ccc(C(=O)N[C@@H](CCC(=O)O)C(=O)O)cc1`, the inhibition was -2.7%.

On to `CC(C(=O)O)c1ccc(CC2CCCC2=O)cc1` (stereo unspecified), for which the inhibition was -6.18%.

Consider `Cn1c(=O)c2c(ncn2C)n(C)c1=O`, for which the inhibition was 1.74%.

With `CC(N)(C(=O)O)c1ccc(C(=O)O)cc1` (stereo unspecified), the inhibition is 5.26%.

Take `C[C@@H](Oc1ccc(Oc2cnc3ccc(Cl)cc3n2)cc1)C(=O)O`: the inhibition is 9.86%.

Consider `c1ccc2nc(C3=NCCN3)ccc2c1`, for which the inhibition is 108% (active).

`COc1ccccc1N1CCN(CCN(C(=O)C2CCCCC2)c2ccccn2)CC1`: the inhibition was 9.85%.

In the case of `CCOC(=O)Nc1ccc(NCc2ccc(F)cc2)nc1N`, the inhibition is 3.93%.

With `CNC[C@H](O)c1ccc(O)c(O)c1`, the inhibition is 1.9%.

Turning to `C[N+](C)(C)CCO`, the inhibition is 2.98%.

On to `CCN(CC)CCCCCCCCOC(=O)c1cc(OC)c(OC)c(OC)c1`, for which the inhibition is 24.5%.

For the molecule `CCCCCCCCCCCCCCCCCC(=O)NCC(COP(=O)([O-])OCC[N+](C)(C)C)OCC` (stereo unspecified), the inhibition was 9.71%.

Regarding `COC(=O)[C@@H]1[C@H]2C[C@H]3c4[nH]c5ccccc5c4CCN3C[C@@H]2CC[C@@H]1O`, the inhibition is 8.68%.

For the molecule `O=C(O)C1=CCCNC1`, the inhibition is 5.21%.

As for `N[C@@H](Cc1ccc(O)c(O)c1)C(=O)O`, the inhibition is 2.49%.

With `CCCCCCCCCCCCCCCCOCC(COCC(F)(F)F)OP(=O)(O)OCO` (stereo unspecified), the inhibition is 6.55%.

As for `Cn1cc(C(=O)OCC2CCN(CCNS(C)(=O)=O)CC2)c2ccccc21`, the inhibition is 6.02%.

Regarding `O=C(O)CCC(C(=O)O)N1C(=O)c2ccccc2C1=O` (stereo unspecified), the inhibition is 0.124%.

Turning to `NC1(C(=O)O)CCc2cc(C(=O)O)ccc21` (stereo unspecified), the inhibition was 4.42%.

`N#C/C(=C\c1c[nH]c2ccccc12)C(=O)c1ccc(O)c(O)c1`: the inhibition is 4.95%.

Turning to `O=C(/C=C/c1ccc(O)cc1)c1ccc(O)cc1O`, the inhibition is 2.79%.

`CCN1CCc2nc(N)oc2CC1`: the inhibition was 6.74%.

Take `CC(C)NCC(O)COc1cccc2ccccc12` (stereo unspecified): the inhibition is 6.9%.

Consider `CC(C)COCC(CN(Cc1ccccc1)c1ccccc1)N1CCCC1` (stereo unspecified), for which the inhibition was -3.6%.

Take `O=NN(CCCl)C(=O)NCCCl`: the inhibition is 6.33%.

For `O=C(O)CP(=O)(O)O`, the inhibition is 7.76%.

For the molecule `CCCCCCCCCCCCC/C=C/C(O)C(N)CO` (stereo unspecified), the inhibition is -1.48%.

With `O=c1[nH]c(=O)n([C@H]2C[C@H](O)[C@@H](CO)O2)cc1/C=C/Br`, the inhibition is 6.74%.

In the case of `Nc1ncnc2c1nc(Sc1ccc(Cl)cc1)n2C1OC2COP(=O)(O)O[C@@H]2[C@@H]1O` (stereo partly specified), the inhibition was 9.99%.

Regarding `NC(N)=[N+]1CCc2ccccc2C1`, the inhibition is -2.7%.

With `COc1ccc(-c2ccc(N)[n+](CCCC(=O)O)n2)cc1`, the inhibition was 7.29%.

Consider `CC(=O)NCCc1ccc(O)c(O)c1`, for which the inhibition was 5.98%.

`Cc1cccc(/C=C/c2ccccc2)n1`: the inhibition was 27.5%.

In the case of `CC(C)NC[C@@H](O)COc1ccc(CC(N)=O)cc1`, the inhibition is -8.19%.

Consider `Cn1ccnc1`, for which the inhibition is 9.19%.

Turning to `CN(C)C/C=C(/c1ccc(Br)cc1)c1cccnc1`, the inhibition is 108% (active).

For `CCCN1C[C@H](CSC)C[C@@H]2c3cccc4[nH]cc(c34)C[C@H]21`, the inhibition is 5.65%.

Regarding `CCCCCCCCCCCCCCC[C@H](O)[C@H](N)CO`, the inhibition was 38.7%.

Turning to `CNCC[C@@H](Oc1ccc(C(F)(F)F)cc1)c1ccccc1`, the inhibition is 34%.

On to `Cc1cc(C)c(NC(=O)C[C@H](CC(=O)O)c2cccc3ccccc23)c(C(=O)N2CCC3(CCCC3)CC2)c1`, for which the inhibition is 13.6%.

For `NCCCC(N)(C(=O)O)C(F)F` (stereo unspecified), the inhibition is 3.03%.

Take `CC1(C)NC(=O)N(c2ccc([N+](=O)[O-])c(C(F)(F)F)c2)C1=O`: the inhibition is 0.277%.

For `COc1ccc(CCCOc2cc(CCn3ccnc3)ccc2OC)cc1`, the inhibition is 1.24%.

Regarding `OC[C@H]1O[C@@H](n2cnc3c(NC4CCCC4)ncnc32)C(O)[C@H]1O` (stereo partly specified), the inhibition was 2.66%.

For `COc1cc(NS(C)(=O)=O)ccc1Nc1c2ccccc2nc2ccccc12`, the inhibition was -1.97%.

In the case of `NOCC(=O)O`, the inhibition is -13.3%.

On to `OC[C@H]1O[C@@H](n2cnc3c(NCCc4ccccc4)ncnc32)C(O)[C@H]1O` (stereo partly specified), for which the inhibition was -17%.

Take `NCCNC(=O)c1ncsc1-c1cccc(F)c1`: the inhibition was 0.32%.

Take `COc1cc(OC)c(/C=C2/C(=O)Nc3ccccc32)c(OC)c1`: the inhibition was 6.51%.

For `NCCCNCCSP(=O)(O)O`, the inhibition is 1.58%.

With `N#C/C(=C\c1ccc(O)c(O)c1)C(=O)NCc1ccccc1`, the inhibition was -4.45%.

Turning to `CC1(C)CCC=[N+]1[O-]`, the inhibition is 0.394%.

As to `CC(=O)O[C@]1(C(C)=O)CC[C@H]2[C@@H]3C=C(Cl)C4=CC(=O)[C@@H]5C[C@@H]5[C@]4(C)[C@H]3CC[C@@]21C`, the inhibition was 6.43%.

For the molecule `C[n+]1cc2c3c(ccc2c2ccc4cc5c(cc4c21)OCO5)OCO3`, the inhibition is 145% (active).

Turning to `NC(=O)CC[C@H](N)C(=O)O`, the inhibition was -13.2%.

`NC(=O)c1ncn([C@@H]2O[C@H](CO)[C@@H](O)[C@H]2O)n1`: the inhibition was 8.25%.

Consider `O=C(c1ccccc1)c1ccc2n1CCC2C(=O)O` (stereo unspecified), for which the inhibition is -6.13%.

For the molecule `CNCC(O)c1ccc(O)c(O)c1` (stereo unspecified), the inhibition was 4.49%.

Take `c1cc(CN2CCCCC2)cc(OCCCNc2nc3ccccc3s2)c1`: the inhibition was 26.8%.

Take `CC12C(=O)OC(=O)C1(C)C1CCC2O1` (stereo unspecified): the inhibition was -3.97%.

Consider `CC(=O)N[C@H](C(=O)O)C(C)(C)SN=O`, for which the inhibition is 3.53%.

In the case of `CC(N)C1CCC(C(=O)Nc2ccncc2)CC1` (stereo unspecified), the inhibition was 3.82%.

Turning to `O=Nc1c(-c2c(O)[nH]c3ccccc23)[nH]c2ccccc12`, the inhibition was 1.78%.

For the molecule `COC(=O)C(N)Cc1ccc(Cl)cc1` (stereo unspecified), the inhibition is -0.698%.

For the molecule `NCC(O)(CS(=O)(=O)O)c1ccc(Cl)cc1` (stereo unspecified), the inhibition is 30.8%.

Take `Cc1cccc(C2CN(C)CCc3c2cc(O)c(O)c3Cl)c1` (stereo unspecified): the inhibition is 3.56%.

In the case of `N=S(=O)(O)Cc1noc2ccccc12`, the inhibition is 4.33%.

`CCN1C(=O)C=CC1=O`: the inhibition was -6.91%.

In the case of `Oc1cc(O)c2c(c1)O[C@H](c1ccc(O)c(O)c1)[C@@H](O)C2`, the inhibition was 2.87%.

Consider `CCSC(=N)N`, for which the inhibition is 4.79%.
